# PTHR1 ag – agonists of human PTHR1 parathyroid hormone receptor. Potency, µM (top dose mostly 115 µM), inactives show top-dose activation, most hits filed as activators. HEK293 GP2 PTHR1 cells, GloSensor cAMP luminescence, 1 h. 410,000 compounds, 0.075% hits. Q03431; further: nearly all actives have a fitted effect of over 55% in size
#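 HEK-293-derived GP2 cells expressing PTHR1 and a GloSensor cAMP reporter, 3,000/well, plated overnight, given luciferin plus IBMX (each 0.5 mM as added) for 1 h at 37 °C, then compound for 1 h at 37 °C. Luminescence was read after 15 min at room temperature.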
# GLP-1R agonist – activates the human GLP-1 receptor; HEK293 GLP-1R CRE-luciferase, luminescence, 4-6 h; cells express a hypersensitive GLP-1R form; Potency, µM (highest dose often 45.6 µM), without a hit: top-dose activation, actives largely listed as activators; 380,000 compounds, 0.007% hits; AID 624172; further: % of control where 0% means no effect
# Target sequence (P43220 whole entry, looked up): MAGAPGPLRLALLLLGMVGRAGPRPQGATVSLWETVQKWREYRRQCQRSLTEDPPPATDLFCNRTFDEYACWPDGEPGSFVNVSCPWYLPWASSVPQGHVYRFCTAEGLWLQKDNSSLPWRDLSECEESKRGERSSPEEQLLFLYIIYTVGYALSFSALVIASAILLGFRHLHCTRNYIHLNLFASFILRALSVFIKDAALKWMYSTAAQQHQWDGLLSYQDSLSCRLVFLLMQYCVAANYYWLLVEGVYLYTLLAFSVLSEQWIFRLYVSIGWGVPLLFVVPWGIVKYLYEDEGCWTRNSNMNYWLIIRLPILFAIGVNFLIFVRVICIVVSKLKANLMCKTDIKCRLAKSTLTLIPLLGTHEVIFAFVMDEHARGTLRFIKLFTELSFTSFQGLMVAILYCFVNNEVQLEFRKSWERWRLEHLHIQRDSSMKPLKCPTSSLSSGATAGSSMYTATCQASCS
# GLP1R inv ag – inverse agonists of human GLP-1 receptor; HEK293 GLP-1R CRE-luciferase, luminescence, 24 h; GLP-1R form is constitutively active; Potency, µM (highest dose often 38.3 µM), for inactives: at the top dose activity change, negative = inhibition, most hits filed as inhibitors; 410,000 compounds, 1.6% hits; AID 624417; further: on the % scale 0 is the no-effect control and ±100 the full control effect; nearly all actives have a fitted effect of over 55% in size
#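 Constitutively active GLP-1R drives a cAMP-responsive luciferase in stably transfected HEK293 cells; test compounds are added after overnight (12 h) attachment and left 24 hr, and signal loss in luminescence marks inhibition.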
# RGS4 inhibitor – inhibitors of human regulator of G protein signaling 4 | Potency, µM (doses to about 114 µM), for the others: top-dose activity change, negative = inhibition, most hits filed as inhibitors | Transcreener GDP fluorescence polarization, RGS4-accelerated GTP hydrolysis | 390,000 compounds, 0.039% hits | P49798; further: on the % scale 0 is the no-effect control and ±100 the full control effect; nearly all actives have a fitted effect of over 75% in size
# Target sequence (P49798 whole entry, looked up): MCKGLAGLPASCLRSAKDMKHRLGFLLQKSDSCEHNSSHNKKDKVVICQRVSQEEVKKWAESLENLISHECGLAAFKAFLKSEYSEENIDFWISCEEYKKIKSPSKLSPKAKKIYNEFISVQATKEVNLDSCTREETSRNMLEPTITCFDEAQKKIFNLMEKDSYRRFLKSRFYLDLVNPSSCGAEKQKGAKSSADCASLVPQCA
#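 MLSMR compounds (23 nl, pin-transferred) preincubated 10 min at room temperature with a 500nM (2x) first reagent, then RGS4 at 900nM (2x) plus Transcreener GDP mix added; fluorescence polarization (620/688 nm) read before and after 90 min at 30 °C.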
# GLP1R cytotox – cytotoxic in the GLP-1 receptor inverse agonist counter-screen; Potency, µM (highest dose often 38.3 µM), without a hit: top-dose activity change, negative = inhibition, most hits filed as inhibitors; 410,000 compounds, 0.13% hits; AID 624418; HEK293 cAMP-luciferase reporter cells, luminescence, 24 h;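 further: loss of luciferase light is scored as toxicity; on the % scale 0 is the no-effect control and ±100 the full control effect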
#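 Cells in DMEM/10% Nu serum/1% pen-strep, 1536-well format. Pre-incubated 12 h, dosed with 23 nL compound, incubated a further 24 h. Luciferase detection, 12 min at room temp, luminescence.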
# Numbers without * were called inactive; i = inactive; u = inconclusive; x = no result shown; [ ] = dose if it differs, or a comment. Most compounds without a hit are left out; they make up all but 1.7% or so of the library. The call rests on the fitted dose curve; in most records, active means well fitted curve in the direction sought with a large enough effect; inconclusive means small, poorly fitted or top-dose-only effect, or another doubt; inactive means no such curve, though single readings can be large; an effect the other way counts as inactive or inconclusive. Potency means the concentration at half of the fitted maximal effect.
SMILES,PTHR1 ag,GLP-1R agonist,GLP1R inv ag,RGS4 inhibitor,GLP1R cytotox
CC(C)C[C@@H](COCc1cccc(Cl)c1)N1CCN(C(=O)c2cccc(C(F)(F)F)c2)CCC1=O,-58%,10%,u,x,-9%
CCOc1ccc(C(=O)OCC(=O)NCC2CCCO2)cc1 (stereo not given),i,1%,9%,5%,-11%
O=C1Nc2cc(C(=O)NCCCN3CCCC3)ccc2S/C1=C\c1ccccc1,i,19%,10µM*,-52%,-5%
COc1cccc(NC(=O)CN(C)C(=O)c2cc(-c3ccc(F)cc3)nc3ccccc23)c1,-37%,-20%,7.1µM*,-29%,u
O=[N+]([O-])c1ccc(N/N=C2\CC3CC=CC23)cc1 (stereo not given),-94%,11%,1.3µM*,13%,u
C=CCOC(=O)C1=C[C@H](c2ccc(C(F)(F)F)cc2)[C@@H](CCCO)[C@H](OCC)O1,-64%,20%,u,9%,-4%
COc1ccc(Nc2c3c(nc4ccc(NC(=O)c5cc(Cl)ccc5OC)cc24)CCCC3)cc1OC,-19%,-6%,u,-21%,u
Cc1sc2ncnc(N/N=C/c3ccc(O)cc3)c2c1C,-37%,4%,u,-27%,20%
CCN(CC)CCn1c(-c2ccccc2)csc1=Nc1ccccc1,i,x,u,-14%,u
CSCc1c(C(=O)N2CCCc3ccccc32)oc2ccccc12,-1%,7%,8.9µM*,13%,-1%
N#C/C(=C\c1ccc(O)c(O)c1)C(=O)NCCCCc1ccccc1,x,x,x,i,x
CCCC(=O)OC(C(=O)Nc1cc(C(F)(F)F)ccc1Cl)c1ccccc1 (stereo not given),i,-2%,u,6%,1%
CCN(CC)S(=O)(=O)c1ccc2c(c1)N(CC(=O)NCCc1ccc(S(N)(=O)=O)cc1)C(=O)CO2,-72%,3%,-3%,23%,18%
COc1ccc(Cl)cc1NC(=O)c1ccc2c(c1)CCN2S(C)(=O)=O,i,x,u,-11%,-6%
CCc1ccc(OCCNC(=O)c2ccccc2SCc2ccc(F)cc2)cc1,-39%,-2%,8.9µM*,u,-4%
C[C@H](NC(=O)c1ccccc1)C(=O)N1CCC2(CC1)NCCc1[nH]cnc12,-23%,-2%,4%,2%[11.4 µM],-6%
c1cnc(N2CCN(c3ncc4c(n3)CCNC4)CC2)nc1,-28%,x,16%,-30%,-13%
CCCn1cnc2c(SCc3ccccc3)nc(N)nc21,i,u,103%,-13%,0%
Cc1cccc(COCC(Cc2ccccc2)N2CCN(C(=O)c3ccc(C(F)(F)F)cc3)CCC2=O)c1 (stereo not given),-15%,0%,11µM*,-10%,-11%
O=C(CNC1CCCCC1)Nc1cccc([N+](=O)[O-])c1,-10%,15%,-20%,11%,-4%
Cc1ccc2ccc(C(Nc3ccccc3)c3ccc(C(C)C)cc3)c(O)c2n1 (stereo not given),-49%,x,3.5µM*,x,-6%
Cc1ccsc1/C=N/Nc1nc(=O)[nH]nc1C,-13%,0%,3.5µM*,-2%,u
Cn1nccc1C(=O)N(CCN1CCCCC1)CC1CCCN(C2CCCC2)C1 (stereo not given),i,-10%,-7%,7%,-17%
CC(=O)c1sc2c(c1OC(=O)c1ccc(Cl)cc1Cl)c(=O)n(-c1ccccc1)c(=S)n2-c1ccccc1,i,-7%,7.9µM*,-14%,14%
CC(C)(C)OC(=O)[C@H](Cc1ccccc1)NC(=O)c1nc[nH]c1C(=O)N1CCN(C(=O)OC(C)(C)C)CC1,i,-3%,4.5µM*,0%,-8%
SMILES,PTHR1 ag,GLP-1R agonist,GLP1R inv ag,RGS4 inhibitor,GLP1R cytotox
CCCCNC(=O)C1(C)CCCCN1C(=O)c1cncc(Br)c1 (stereo not given),i,1%,-23%,x,3%
Cc1ccc(NC(=S)NCc2ccccc2)cc1S(=O)(=O)N1CCCCC1,-44%,2%,11µM*,-18%[56.9 µM],-22%
COC(=O)[C@@H](NS(=O)(=O)c1ccc(F)cc1Br)C(C)C,-8%,12%,-2%,x,2%
COc1ccc(NC(=O)CCOc2ccc(C)cc2)cc1S(=O)(=O)N1CCCCC1,-93%,-4%,7.1µM*,-25%,-27%
CN1CCC(N(C)S(=O)(=O)c2ccc(NC(=O)COc3cccc(Cl)c3)cc2)CC1,-3%,2%,2.8µM*,21%,-5%
CCCNS(=O)(=O)c1ccc(CCC(=O)Nc2cc(Cl)ccc2Oc2ccccc2)cc1,-51%[57.5 µM],-5%,u,21%,-12%
CCc1ccccc1NC(=O)c1ccc(S(=O)(=O)NCC2CCCO2)cc1 (stereo not given),-5%,14%,5%,22%,-3%
Cc1ccc(Cl)cc1-n1ncc2c(NCCC3=CCCCC3)ncnc21,-23%,x,8.9µM*,11%,-8%
O=C(N/C(=C\c1ccccc1)C(=O)N1CCOCC1)c1ccc(Br)o1,i,9%,-29%,20%,18%
CN1CCC(N(C)S(=O)(=O)c2ccc(NC(=O)COc3ccc(Br)cc3Cl)cc2)CC1,u,-8%,2µM*,14%,u
CCOc1ccc2oc(C(=O)N3CCN(c4ccccc4OCC)CC3)c(C)c2c1,i,1%,11µM*,29%,-6%
CC1(C(=O)Nc2ccc3c(c2)OCCO3)CSCC(=O)N1C1CC1 (stereo not given),-5%,x,3%,x,1%
CC1=CC(C)(C)NC(=S)N1c1ccc(C)c(C)c1,14%,4%,11µM*,16%,11µM*
CC(C)(C)c1ccc(C(=O)NCC(c2cccs2)S(=O)(=O)c2ccc(F)cc2)cc1 (stereo not given),-9%,x,4.5µM*,11%,-2%
O=C(NCCCN1CCCC1)c1ccc2c(c1)N(Cc1ccccc1F)C(=O)c1ccccc1S2=O (stereo not given),-27%,0%,8.9µM*,-6%[56.9 µM],-1%
CC1=Nc2nc(N3CCCCCC3)c(C#N)c3c4c(nc(c23)N1)N(c1ccc2ccccc2c1)C(=O)C4,i,-6%,0.5µM*,4%,5%
CC(C)CN=C(NS(=O)(=O)c1ccccc1)C(Cl)(Cl)Cl,-3%,-24%,7.9µM*,6%,-1%
Cc1ccc(C)c(N2CCN(C(=O)Cn3cnc4nc5c(cc4c3=O)CCCC5)CC2)c1,-91%,x,-2%,9%,3%
CCN(CC)c1nc2ccccc2n(Cc2cccc(OC)c2)c1=O,-16%,18%,3.5µM*,14%,7%
